Screens (PubChem)
The list is not random: actives were taken first. Their share in the collection is about 7%.
JMJD2A Tudor: inhibitors of human JMJD2A Tudor domain; actives 4.4% (n = 390,000); O75164; Potency, µM (top dose mostly 114 µM), for inactives: at the highest dose activity change, negative = inhibition, actives largely listed as inhibitors; AlphaScreen JMJD2A-Tudor / H3K4me3 peptide binding; note: potency is the fitted concentration of half-maximal effect; % is set by controls: 0 for no effect and ±100 for the full control effect; nearly all actives have a fitted effect of over 50% in size
PI5P4K alpha inh: PI5P4K alpha (human) kinase inhibition. PI5P4Kalpha enzyme, ADP-Glo luminescence, 60 min; stronger effect = lower value. max response, %. actives 1.2% (n = 330,000). AID 652105; active = max response of -50% or lower; inconclusive = between -30% and -50%; inactive = -30% or higher; note: value at the top dose of about 77 µM; % is set by controls: 0 for no effect and ±100 for the full control effect
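PI5P4Kalpha ADP-Glo assay; 5 microM ATP final; 60 min RT reaction; HEPES pH 7.4/EGTA/CHAPS, 5% DMSO; controls lacking substrate or enzyme; luminescent end-point.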
BAZ2B inh: inhibitors of human BAZ2B bromodomain. AlphaScreen BAZ2B-H3K14Ac peptide displacement. Potency, µM (series often up to 114 µM), inactives show top-dose activity change, negative = inhibition, hits mostly inhibitors. actives 4.4% (n = 360,000); note: potency is the fitted concentration of half-maximal effect; % is set by controls: 0 for no effect and ±100 for the full control effect; nearly all actives have a fitted effect of over 60% in size
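Complex of BAZ2B and biotin-H3K14Ac (50 nM apiece) forms over 30 min at RT, then faces library compounds up to 110 uM for another 30 min; AlphaScreen beads added, 20 min dark incubation, luminescence read.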
HP1b binding inh: blocks HP1-beta chromodomain binding to methylated histone tails; P83916; AlphaScreen HP1-beta / biotin-H3K9me3 peptide binding; Potency, µM (top dose mostly 114 µM), for inactives: at the highest dose activity change, negative = inhibition, actives largely listed as inhibitors; actives 0.56% (n = 390,000); AID 540317; note: potency is the fitted concentration of half-maximal effect; nearly all actives have a fitted effect of over 70% in size
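Compound inhibition of the preformed complex between 50 nM HP1-beta and 50 nM biotinylated H3K9me3 peptide was read by AlphaScreen. Buffer was PBS pH 7.4 with 0.01% Tween-20. Incubations ran 30 min at room temperature, with 10 ug/mL donor/acceptor beads.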
PLK1 PBD inh: PLK1 (human) polo-box domain binding inhibition; Plk1 PBD binding of FITC phosphopeptide, fluorescence polarization; actives 2.8% (n = 360,000); Potency, µM, for inactives: max response, negative = inhibition, usual class: inhibitors; AID 720504; P53350; note: potency is the fitted concentration of half-maximal effect; series mostly up to about 57 µM; % is set by controls: 0 for no effect and ±100 for the full control effect; nearly all actives have a fitted effect of over 65% in size
GCN5L2 inh: inhibitors of human GCN5L2 histone acetyltransferase; GCN5L2 HAT assay, ThioGlo1 CoA-SH fluorescence; actives 0.21% (n = 390,000); Potency, µM (titrated, usually from 58.9 µM), for inactives: at the highest dose activity change, negative = inhibition, most hits filed as inhibitors; Q92830; note: potency is the fitted concentration of half-maximal effect; % is set by controls: 0 for no effect and ±100 for the full control effect
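GCN5L2 (20nM final) in 50mM HEPES, 0.1mM EDTA pH 7.5, 0.01% Tween-20 was preincubated 15 min at room temperature with compound, then given ThioGlo1 (50uM), H3(1-25) peptide (75uM) and acetyl-CoA (70uM); CoA-thiol fluorescence (Ex340/Em540) was read at 0 and 20 min.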
Starred values were filed as active, the others as inactive; ? = inconclusive; · = no result given; [ ] = dose if it differs, or a comment. Unless noted, calls come from the whole dose curve; as a rule, active = well fitted curve in the direction sought with a large enough effect; inconclusive = small, poorly fitted or top-dose-only effect, or another doubt; inactive = no such curve, though single readings can be large; an effect the other way counts as inactive or inconclusive.

SMILES	JMJD2A Tudor	PI5P4K alpha inh	BAZ2B inh	HP1b binding inh	PLK1 PBD inh	GCN5L2 inh
Cc1cccc(-n2c(O)c(C)c(=O)[nH]c2=S)c1	-16%	?	?	33%	12µM*	-7%
CCN(CC)C(=O)c1c(C)[nH]c(=S)c(C#N)c1-c1ccco1	7.9µM*	-96*	-34%	-17%	2.7µM*	-24%
CN1C(=O)C(=Cc2ccccc2OCc2ccccc2Cl)C(=O)N(C)C1=O	96%	-30	51%	101%	3µM*	1%
CC1CCN(CC#CCOc2ccc(Cl)cc2)CC1	35µM*	-6	50µM*	?	-2%	-10%
CNS(=O)(=O)c1ccc(N=Cc2c(O)n(-c3ccc(C)cc3)c(=O)[nH]c2=O)cc1	-17%	?	-14%	38%	2%	-11%
CC1(C)C(O)CC(O)[C@]2(C)C1CC(=O)[C@]1(C)C2CC[C@@]2(C)C(c3ccoc3)OC(=O)C3OC321 (stereo partly specified)	·	·	·	·	·	-2%
Cc1[nH]c(=S)c(C#N)c2c1CCCC2	20µM*	-28	?	39%	27µM*	-2%
CCOC(=O)[C@]12Cc3ccccc3[C@H]1N(C)C(=O)c1cc(OC)ccc12	·	-2	·	·	13µM*	·
COCCN1C(=NCCCOC(C)C)N[C@@H](c2ccccc2)C(C(=O)OC)=C1C	?	-5	7%	29%	-5%	-4%
COc1cccc(N2C(=O)NC(=O)/C(=C/c3ccc4c(c3)Cc3ccccc3-4)C2=O)c1	56µM*	?	45µM*	43%	3.4µM*	-14%
CC(C)CS(=O)(=O)C1=NN2C(=N)/C(=C\c3ccc(OC(=O)c4ccco4)cc3)C(=O)N=C2S1	-34%	-84*	?	9%	21µM*	?
CC[C@H](Oc1ccc(Cl)cc1)C(=O)OC1C[C@H]2CC[C@@H](C1)N2C (stereo partly specified)	·	·	·	·	·	-7%
COc1cccc(CNCCc2c[nH]c3ccccc23)c1	3.5µM*	2	79µM*	-25%	4%	-11%
Cc1ccc(N)cc1C	-12%	3	·	19%	-1%	·
CCn1cc(C=C2C(=O)N(C)C(=O)N(C)C2=O)c2ccccc21	-15%	0	6%	36%	-11%	-8%
CCOc1nc(NC(C)C)nc(N2CC3CC(C2)c2cccc(=O)n2C3)n1 (stereo unspecified)	20µM*	-24	11%	?	7.5µM*	-1%
c1ccc(-c2ccc(C(c3ccccc3)n3ccnc3)cc2)cc1 (stereo unspecified)	25µM*	?	25µM*	-28%	?	-17%
O=C1NC(=O)N(Cc2ccco2)C(=O)/C1=C\c1cccn1CCOc1ccc(Cl)cc1	?	-54*	40µM*	7%	1.9µM*	24%
CC[C@H](C)[C@H](NC(=O)[C@H](CCCN=C(N)N)NC(=O)[C@H](CCCN=C(N)N)NC(=O)[C@H](CC(C)C)NC(=O)[C@H](Cc1ccccc1)NC(=O)CNC(=O)CNC(=O)[C@@H](N)Cc1ccc(O)cc1)C(=O)O	·	·	·	·	·	1%
CN1C(=O)C(=Cc2ccc(N3CCCCC3)o2)C(=O)N(C)C1=S	-33%	3	-29%	-13%	49%	-6%
C=C[C@@H]1CN2CC[C@H]1C[C@H]2[C@H](O)c1ccnc2ccccc12	·	·	·	·	·	-10%
COc1cc(C(=O)NCCSc2c(-c3ccccc3)[nH]c3ccccc23)cc(OC)c1OC	?	·	-24%	5%	·	-13%
Cc1ccc(Cl)cc1N1CCN(C(=O)c2cn(CC(C)C)c(=O)c3c2c2ccccc2n3C)CC1	-30%	·	?	12%	·	-13%
Cc1cc(/C=C2\C(=O)NC(=O)N(Cc3ccccc3)C2=O)c(C)n1C1CC1	?	-7	-14%	16%	-14%	-7%
CCC1CN2CCc3cc(OC)c(OC)cc3C2CC1CC1NCCc2cc(OC)c(OC)cc21 (stereo unspecified)	·	·	·	·	·	-1%
O=C(Nc1ccc2nc(SCC(=O)N3CCCc4ccccc43)sc2c1)c1ccccc1F	-11%	·	-14%	44%	·	-6%
